# Measured values reported in PubChem BioAssay (Tox21).
# Unmarked numbers belong to inactive results. Results filed as inconclusive are left out. Entries that show only a call come without a potency. The source made the active and inactive calls. Unless noted, the call rests on the fitted dose curve; in most records, active means well fitted curve in the direction sought with a large enough effect in the repeat runs; inconclusive means weak or mixed curves; inactive means no such curve, though single readings can be large; an effect the other way counts as inactive or inconclusive.
# Key:
# [1] = molecular target: Nuclear receptor subfamily 1 group I member 3 (Homo sapiens) (UniProt Q14994); test: qHTS assay to identify small molecule antagonists of the constitutive androstane receptor (CAR) signaling pathway (AID 1224838);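 further: HepG2 cells stably expressing hCAR with CYP2B6 luciferase reporter stimulated by CITCO; nearly all actives have a fitted effect of over 40% in size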; further: potency means the concentration at half of the fitted maximal effect
# Sequence of Nuclear receptor subfamily 1 group I member 3 (Homo sapiens) (Q14994 whole entry, looked up): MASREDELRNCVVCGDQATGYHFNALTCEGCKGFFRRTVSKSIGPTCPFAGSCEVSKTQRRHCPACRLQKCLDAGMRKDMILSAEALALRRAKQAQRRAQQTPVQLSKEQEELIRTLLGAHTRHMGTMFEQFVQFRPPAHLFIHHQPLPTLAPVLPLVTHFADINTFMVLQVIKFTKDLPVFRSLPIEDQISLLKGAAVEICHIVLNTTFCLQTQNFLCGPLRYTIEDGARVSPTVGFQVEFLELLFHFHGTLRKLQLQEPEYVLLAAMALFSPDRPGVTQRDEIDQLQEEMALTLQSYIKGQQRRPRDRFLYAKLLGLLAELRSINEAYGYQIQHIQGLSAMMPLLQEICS
# In short: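 Reporter luminescence was quantified after 24 h exposure of hCAR/CYP2B6-2.2kb double-stable HepG2 cells to compounds at 15 concentrations in the presence of 50 nM CITCO final.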
# [2] = molecular target: Nuclear receptor subfamily 1 group I member 3 (Homo sapiens) (UniProt Q14994); test: qHTS assay to identify small molecule agonists of the constitutive androstane receptor (CAR) signaling pathway (AID 1224839); further: nearly all actives have a fitted effect of over 15% in size; further: potency means the concentration at half of the fitted maximal effect
# In short: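 A 15-concentration quantitative screen uses HepG2 cells co-transfected stably with human CAR and CYP2B6-2.2kb reporter. Treatment lasts 24 h with 0.75 uM PK11195 final present; ONE-Glo luminescence is the signal.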
# [3] = qHTS assay to identify small molecule antagonists of the estrogen related receptor signaling pathway with the pleiotropic PPARgamma coactivator (PGC) from Tox21 10K library - cell viability counter screen (AID 1224840; active means well fitted cell-killing curve with a large enough effect in the repeat runs, not every such curve was filed as active; further: nearly all actives have a fitted effect of over 40% in size; further: potency means the concentration at half of the fitted maximal effect)
# In short: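 Here the PGC/ERR cells serve as a cytotoxicity control: they are exposed to compounds for 17.5 hours at 37 C, and live-cell signal is quantified using CellTiter-Fluor fluorescence.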
# [4] = qHTS assay to identify small molecule antagonists of the estrogen related receptor signaling pathway with the pleiotropic PPARgamma coactivator (PGC) from Tox21 10K library (AID 1224841; call rule not given here; further: actives are mostly falling curves and most rising ones were filed inactive; nearly all actives have a fitted effect of over 50% in size; further: potency means the concentration at half of the fitted maximal effect)
# In short: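 Each well held 2,000 PGC/ERR cells, pre-incubated six hours (37 C, 5% CO2). Test substances in DMSO were added by pin tool and left for 18 h at 37 C before luciferase detection by One-Glo.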
# [5] = qHTS assay to identify small molecule agonists of the estrogen related receptor signaling pathway with the pleiotropic PPARgamma coactivator (PGC) from Tox21 10K library (AID 1224842); further: nearly all actives have a fitted effect of over 15% in size
# In short: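 PGC/ERR reporter cell line, 2,000 cells per well, incubated 6 h at 37 C before 23 nL compound in DMSO was added. After 18 h at 37 C, One-Glo luminescence read following 30 min at room temperature.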
# [6] = molecular target: Thyrotropin receptor (Homo sapiens) (UniProt P16473); test: qHTS assay to identify small molecule agonists of the thyroid stimulating hormone receptor (TSHR) signaling pathway (AID 1224843; calls by dose curve; further: nearly all actives have a fitted effect of over 45% in size; further: potency means the concentration at half of the fitted maximal effect)
# Sequence of Thyrotropin receptor (Homo sapiens) (P16473 whole entry, looked up): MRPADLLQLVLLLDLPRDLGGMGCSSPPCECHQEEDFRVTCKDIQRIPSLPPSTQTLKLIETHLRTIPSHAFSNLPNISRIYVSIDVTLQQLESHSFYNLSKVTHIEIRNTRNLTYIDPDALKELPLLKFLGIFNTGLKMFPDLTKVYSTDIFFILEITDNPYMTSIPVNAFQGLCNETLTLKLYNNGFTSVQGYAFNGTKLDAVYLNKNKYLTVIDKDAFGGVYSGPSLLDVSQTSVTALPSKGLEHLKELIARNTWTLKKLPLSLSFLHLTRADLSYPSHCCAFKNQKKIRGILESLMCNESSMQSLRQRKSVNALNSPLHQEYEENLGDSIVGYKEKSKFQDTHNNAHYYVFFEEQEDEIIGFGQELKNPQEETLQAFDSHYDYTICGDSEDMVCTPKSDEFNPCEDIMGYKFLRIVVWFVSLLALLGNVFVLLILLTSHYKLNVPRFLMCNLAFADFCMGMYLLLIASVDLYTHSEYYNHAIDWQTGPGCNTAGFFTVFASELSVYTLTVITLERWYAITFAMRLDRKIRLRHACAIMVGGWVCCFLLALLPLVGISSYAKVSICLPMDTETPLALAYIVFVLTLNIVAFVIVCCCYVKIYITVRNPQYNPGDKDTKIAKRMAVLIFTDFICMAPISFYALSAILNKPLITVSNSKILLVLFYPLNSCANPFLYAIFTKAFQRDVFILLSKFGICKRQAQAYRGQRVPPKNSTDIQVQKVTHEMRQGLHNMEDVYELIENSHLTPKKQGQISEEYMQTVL
# In short: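 TSHR-HEK293 cells in agonist mode, 30 min room-temperature step, then cAMP measured by competitive HTRF (cAMP-d2 with anti-cAMP cryptate) after 1 h at room temperature. Tested at 15 concentrations in triplicate.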
# [7] = qHTS assay to identify small molecule agonists of the hypoxia (HIF-1) signaling pathway (AID 1224846; active means well fitted activation curve with a large enough effect in the signal ratio in the repeat runs, not every such curve was filed as active; the % refers to the signal ratio)
# In short: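 Hypoxia-pathway activation was scored as increased beta-lactamase from an HRE-controlled reporter in ME-180 cells; plated at 2,000 cells per well with 0.5% dialyzed FBS, they were exposed 17 hrs to compounds and then given CCF4-AM.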
# [8] = qHTS assay to identify small molecule agonists of H2AX - cell viability counter screen (AID 1224847; calls by dose curve; further: nearly all actives have a fitted effect of over 30% in size; further: potency means the concentration at half of the fitted maximal effect)
# In short: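 We seed wild-type CHO-K1 cells overnight, treat them for 3 hr at 37C with compounds in 15-concentration series, and quantify remaining viability by CellTiter-Glo luminescence.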
# [9] = qHTS assay to identify small molecule antagonists of the estrogen related receptor (ERR) signaling pathway from Tox21 library (AID 1224848); further: nearly all actives have a fitted effect of over 50% in size; further: potency means the concentration at half of the fitted maximal effect
# In short: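 ERR reporter cell line (from NTP) seeded 2,000 cells/well, rested 6 h at 37 C/5% CO2, then pin-dosed with compounds in DMSO. After 18 h at 37 C, ONE-Glo added; luminescence read after 30 min at room temperature.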
# [10] = qHTS assay to identify small molecule agonists of the estrogen related receptor (ERR) signaling pathway from Tox21 library (AID 1224849; calls by dose curve; further: nearly all actives have a fitted effect of over 15% in size); conditions: ERR reporter cell line, ONE-Glo luciferase, 18 h; at 92.4 µM (top of the series) unless noted
# In short: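 Six hours post-seeding at 37 C/5% CO2, ERR cells receive DMSO-solubilised compounds; after 18 h at 37 C, ONE-Glo reagent is applied and luminescence recorded.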
# [11] = A CellTox Green Cytotoxicity Assay to monitor cytotoxicity in HEK293 cells - 0 hour (AID 1224869); further: nearly all actives have a fitted effect of over 50% in size
# In short: (§1)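 Seeding of HEK293 cells together with cytotoxicity dye preceded a 5 h incubation at 37 C/5% CO2. Test compounds in DMSO were then added and fluorescence monitored across 40 h.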
# [12] = qHTS assay to identify small molecule agonists of the hypoxia (HIF-1) signaling pathway - cell viability counter screen (AID 1224844; calls by dose curve; further: nearly all actives have a fitted effect of over 50% in size; further: potency means the concentration at half of the fitted maximal effect)
# In short: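 Multiplexed with the HRE beta-lactamase assay, this viability read used CellTiter-Glo luminescence (30 min, RT) on HRE-bla ME-180 cells treated 17 hrs with compounds in 0.5% dialyzed FBS medium.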
# [13] = qHTS assay to identify small molecule agonists of H2AX (AID 1224845; active means well fitted activation curve with a large enough effect in the signal ratio in the repeat runs, not every such curve was filed as active; the % refers to the signal ratio; further: potency means the concentration at half of the fitted maximal effect)
# In short: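 Wild-type CHO-K1 cells, plated overnight, exposed 3hr at 37C to 15 concentrations (0.76% DMSO final). Lysed, then HTRF anti-pH2AX (S139) cryptate and anti-H2AX-d2 antibodies, 24 hr room temperature; 665/620 nm emission read.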
# [14] = qHTS RealTime-Glo MT Cell Viability Assay in HepG2 cells - 24 hour (AID 1224867); further: nearly all actives have a fitted effect of over 50% in size; further: potency means the concentration at half of the fitted maximal effect
# In short: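 HepG2 cells (600/well) were dispensed with RealTime-Glo reagents, incubated 5 h at 37 °C, then treated with compounds in DMSO for up to 40 h. Nonlytic NanoLuc luminescence reflecting viable cells was read at each stated time point.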
# [15] = qHTS RealTime-Glo MT Cell Viability Assay in HEK293 cells - 32 hour (AID 1224868); further: nearly all actives have a fitted effect of over 50% in size; further: potency means the concentration at half of the fitted maximal effect
# In short: (§2)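 HEK293 cells seeded with NanoLuc/prosubstrate reagent, rested 5 h at 37 C, then dosed and kept at 37 C up to 40 h. Nonlytic real-time luminescence from viable cells read at 0, 8, 16, 24, 32 and 40 h.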
# [16] = qHTS RealTime-Glo MT Cell Viability Assay in HepG2 cells - 40 hour (AID 1224870); further: nearly all actives have a fitted effect of over 50% in size; further: potency means the concentration at half of the fitted maximal effect
# In short: (§3)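 HepG2 cells (600/well) mixed with RealTime-Glo MT reagent, settled 5 h at 37 C/5% CO2 before compound addition. Nonlytic NanoLuc luminescence from viable-cell prosubstrate reduction read repeatedly during 40 h treatment at 37 C.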
# [17] = qHTS RealTime-Glo MT Cell Viability Assay in HEK293 cells - 16 hour (AID 1224872); further: nearly all actives have a fitted effect of over 50% in size; further: potency means the concentration at half of the fitted maximal effect
# In short: as §2
# [18] = qHTS RealTime-Glo MT Cell Viability Assay in HepG2 cells - 8 hour (AID 1224873); further: nearly all actives have a fitted effect of over 55% in size; further: potency means the concentration at half of the fitted maximal effect
# In short: as §3
# [19] = qHTS RealTime-Glo MT Cell Viability Assay in HEK293 cells - 40 hour (AID 1224874); conditions: RealTime-Glo luminescence; max response: hits give low values; further: nearly all actives have a fitted effect of over 50% in size; further: potency means the concentration at half of the fitted maximal effect
# In short: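 Tox21 screen in HEK293 using RealTime-Glo MT chemistry, with cells and reagent co-dispensed. Luminescence proportional to viable cell number was captured at intervals during 40 h compound exposure at 37 C.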
# [20] = A CellTox Green Cytotoxicity Assay to monitor cytotoxicity in HEK293 cells - 40 hour (AID 1224871); further: nearly all actives have a fitted effect of over 45% in size; further: potency means the concentration at half of the fitted maximal effect
# In short: as §1
structure (smiles),measurement,setting,value
CC(C)(C)C1=CC(=O)C(C(C)(C)C)=CC1=O,Potency,[1],inactive
same,Potency,[2],21.1 µM (active)
same,Potency,[3],inactive
same,Potency,[4],inactive
same,Potency,[5],inactive
same,Potency,[6],9.44 µM (active)
same,Potency,[7],inactive
same,Potency,[8],inactive
same,Potency,[9],inactive
same,"activity change, positive = activation",[10],-2.14% [at 42.5 µM]
same,Potency,[11],inactive
Cc1ccc(S(=O)(=O)C(I)I)cc1,Potency,[1],27.3 µM (active)
same,Potency,[2],inactive
same,Potency,[3],48.6 µM (active)
same,Potency,[5],inactive
same,Potency,[6],3.06 µM (active)
same,Potency,[12],13.8 µM (active)
same,Potency,[13],16 µM (active)
same,Potency,[8],22.5 µM (active)
same,Potency,[9],61.1 µM (active)
same,"activity change, positive = activation",[10],-77.2%
same,Potency,[14],11 µM (active)
same,Potency,[15],12.3 µM (active)
same,Potency,[11],inactive
same,Potency,[16],12.3 µM (active)
same,Potency,[17],15.5 µM (active)
same,Potency,[18],12.3 µM (active)
same,Potency,[19],8.71 µM (active)
CCC1(C)C(=O)N(Cl)C(=O)N1Cl (stereo unspecified),Potency,[1],inactive
same,Potency,[2],inactive
same,Potency,[3],inactive
same,Potency,[5],inactive
same,Potency,[6],inactive
same,Potency,[12],inactive
same,Potency,[13],inactive
same,Potency,[7],inactive
same,Potency,[8],inactive
same,Potency,[9],inactive
same,"activity change, positive = activation",[10],-3.41%
same,Potency,[14],inactive
same,Potency,[15],inactive
same,Potency,[11],inactive
same,Potency,[16],inactive
same,Potency,[20],inactive
same,Potency,[17],inactive
same,Potency,[18],inactive
same,max response,[19],2.78%
Nc1c(Br)cc([N+](=O)[O-])cc1Br,Potency,[1],inactive
same,Potency,[2],inactive
same,Potency,[3],inactive
same,Potency,[4],54.5 µM (active)
same,Potency,[5],inactive
same,Potency,[12],inactive
same,Potency,[13],inactive
same,Potency,[7],inactive
same,Potency,[8],inactive
same,"activity change, positive = activation",[10],-20.8%
same,Potency,[14],inactive
same,Potency,[15],inactive
same,Potency,[11],inactive
same,Potency,[16],inactive
same,Potency,[20],inactive
same,Potency,[17],inactive
same,Potency,[18],inactive
same,max response,[19],-23.8%
Nc1ccc(Oc2cccc(Oc3ccc(N)cc3)c2)cc1,Potency,[1],1.37 µM (active)
same,Potency,[2],inactive
same,Potency,[3],inactive
same,Potency,[4],8.63 µM (active)
same,Potency,[5],inactive
same,Potency,[6],inactive
same,Potency,[12],inactive
same,Potency,[13],113 µM (active)
same,Potency,[7],inactive
same,Potency,[9],4.33 µM (active)
same,"activity change, positive = activation",[10],-57.1%
same,Potency,[11],inactive
same,Potency,[16],inactive
same,Potency,[20],inactive
same,Potency,[17],inactive
same,Potency,[18],inactive
CCN(CCC#N)c1ccc(N=Nc2ccc([N+](=O)[O-])cc2)cc1,Potency,[1],inactive
same,Potency,[2],13.7 µM (active)
same,Potency,[3],inactive
same,Potency,[4],inactive
same,Potency,[6],inactive
same,Potency,[12],inactive
same,Potency,[13],inactive
same,Potency,[7],inactive
same,Potency,[9],inactive
same,"activity change, positive = activation",[10],15.7% (active)
same,Potency,[15],inactive
same,Potency,[11],inactive
same,Potency,[16],inactive
same,Potency,[20],inactive
same,Potency,[17],inactive
same,Potency,[18],inactive
same,max response,[19],0.454%
CCCCCc1ccc(O)cc1,Potency,[1],inactive
same,Potency,[2],54.5 µM (active)
same,Potency,[3],inactive
same,Potency,[4],inactive
same,Potency,[5],inactive
same,Potency,[6],inactive
same,Potency,[8],89.8 µM (active)
same,Potency,[9],inactive
same,"activity change, positive = activation",[10],1.58%
same,Potency,[14],inactive
same,Potency,[16],inactive
same,Potency,[20],34.7 µM (active)
same,Potency,[18],inactive
